Test results as given in the supplement of paper PMC12350171.
Where a name gives a salt, the structure may show the parent alone.

Columns and labels:
Conditions in all cases: 20 µM
[1] = system: Haemophilus parainfluenzae; assay: growth AUC normalised to DMSO control (fraction of control); higher = less growth inhibition, active = hit call of the paper
Procedure, shortened: (§1)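 For the AUC endpoint, growth curves were integrated by the trapezoidal rule up to the exponential-to-stationary transition and normalised to DMSO controls on the same plate. The curves came from OD578 readings taken hourly for 24 h, in three biological replicates. Pathogens had been passaged anaerobically twice and inoculated at an OD578 of 0.01 into pre-reduced mGAM plates carrying 20 μM compound and 1% DMSO, sealed with breathable membranes. Medium for Haemophilus parainfluenzae also contained hemin and NAD.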

[2] = system: Salmonella enterica typhimurium; assay: as above
Procedure, shortened: as §1

Shigella flexneri = assay: as above
Procedure, shortened: as §1

Vibrio cholerae = assay: as above
Procedure, shortened: as §1

[3] = system: Yersinia pseudotuberculosis; assay: as above
Procedure, shortened: as §1

P. vulgatus RND KO = assay: growth AUC normalised to DMSO control (median) (fraction of control); higher = less growth inhibition, active = hit call of the paper
Procedure, shortened: (§2)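 Strains were passaged twice overnight without oxygen, then grown in mGAM in 96-well plates with each approved-drug library compound at 20 μM and 1% DMSO, starting at OD578 0.01. OD578 was read hourly for 24 h inside an anaerobic incubator. Curves were truncated at entry into stationary phase, and the trapezoidal-rule area under the curve was normalised to same-plate vehicle wells. The value is the median across three biological replicates.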

P. vulgatus WT = assay: as above
Procedure, shortened: as §2

[4] = system: S. enterica typhimurium WT; assay: as above
Procedure, shortened: as §2

[5] = system: S. enterica typhimurium tolC KO; assay: as above
Procedure, shortened: as §2

Measured: growth AUC normalised to DMSO control
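For growth AUC normalised to DMSO control (median) in this document: active when median AUC fell below 0.1.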

C[C@@H]1CN([C@H]2CC[C@](C#N)(c3ccc(F)cc3)CC2)CC[C@]1(C(=O)O)c1ccccc1 [Levocabastine hydrochloride]
inactive: [1] 1.02 | [2] 1 | Shigella flexneri 1.02 | [3] 0.997 | P. vulgatus RND KO 0.989 | P. vulgatus WT 1.05 | [4] 0.997 | [5] 1.01
active: Vibrio cholerae 0.239

CC(C)c1cccc(C(C)C)c1O [Propofol]
inactive: [1] 0.988 | [2] 1.01 | Shigella flexneri 1.01 | Vibrio cholerae 1.01 | [3] 0.985 | P. vulgatus RND KO 1.05 | P. vulgatus WT 1.05 | [4] 1.01 | [5] 0.993

O=[N+]([O-])O[C@H]1CO[C@H]2[C@@H]1OC[C@H]2O[N+](=O)[O-] [Isosorbide dinitrate]
inactive: [1] 1.07 | [2] 1.03 | Shigella flexneri 1.02 | Vibrio cholerae 1.09 | [3] 1.01 | P. vulgatus RND KO 0.94 | P. vulgatus WT 0.94 | [4] 0.996 | [5] 1.01

COc1ccc(CCN2CCC(Nc3nc4ccccc4n3Cc3ccc(F)cc3)CC2)cc1 [Astemizole]
inactive: [1] 1.02 | [2] 1.05 | Shigella flexneri 0.997 | Vibrio cholerae 0.934 | [3] 1.02 | P. vulgatus RND KO 1.01 | P. vulgatus WT 0.986 | [4] 1 | [5] 0.962

CN1C[C@H](C(=O)N[C@]2(C)O[C@@]3(O)[C@@H]4CCCN4C(=O)[C@H](Cc4ccccc4)N3C2=O)C[C@@H]2c3cccc4[nH]cc(c34)C[C@H]21 [Dihydroergotamine tartrate]
inactive: [1] 1.04 | [2] 0.978 | Shigella flexneri 0.994 | Vibrio cholerae 1.02 | [3] 1.01 | P. vulgatus RND KO 0.989 | P. vulgatus WT 0.996 | [4] 1 | [5] 0.984

CC[C@@H](C(N)=O)N1CCCC1=O [Levetiracetam]
inactive: [1] 1.04 | [2] 1.01 | Shigella flexneri 1.03 | Vibrio cholerae 1.05 | [3] 1.01 | P. vulgatus RND KO 1.01 | P. vulgatus WT 1.03 | [4] 1.01 | [5] 1

COc1cc([C@@H]2c3cc4c(cc3[C@H](O)[C@H]3COC(=O)[C@H]23)OCO4)cc(OC)c1OC [Podophyllotoxin]
inactive: [1] 1.04 | [2] 0.999 | Shigella flexneri 0.999 | Vibrio cholerae 1.02 | [3] 1.01 | P. vulgatus RND KO 1 | P. vulgatus WT 1.02 | [4] 0.998 | [5] 0.996

NCC(CC(=O)O)c1ccc(Cl)cc1 (stereo unspecified) [Baclofen]
inactive: [1] 1.04 | [2] 1.01 | Shigella flexneri 1.01 | Vibrio cholerae 1.01 | [3] 0.992 | P. vulgatus RND KO 1.02 | P. vulgatus WT 1.07 | [4] 1.02 | [5] 0.999

C[C@@H]1CC[C@H]2[C@@H](C)C(=O)O[C@@H]3O[C@@]4(C)CC[C@@H]1[C@]32OO4 [Artemisinin]
inactive: [1] 0.986 | [2] 0.988 | Shigella flexneri 1.01 | Vibrio cholerae 0.987 | [3] 0.957 | P. vulgatus RND KO 1.02 | P. vulgatus WT 1.04 | [4] 0.996 | [5] 0.998

NCCc1c[nH]c2ccc(O)cc12 [Serotonin hydrochloride]
inactive: [1] 1.07 | [2] 0.983 | Shigella flexneri 1.02 | Vibrio cholerae 1.06 | [3] 0.981 | P. vulgatus RND KO 1.04 | P. vulgatus WT 1.08 | [4] 1 | [5] 0.998

O=[N+]([O-])O[C@@H]1CO[C@H]2[C@@H]1OC[C@@H]2O [Isosorbide mononitrate]
inactive: [1] 1.05 | [2] 1.01 | Shigella flexneri 1.03 | Vibrio cholerae 1.02 | [3] 1 | P. vulgatus RND KO 0.946 | P. vulgatus WT 0.958 | [4] 1 | [5] 0.99

CCOC(=O)c1cncn1[C@H](C)c1ccccc1 [Etomidate]
inactive: [1] 1.02 | [2] 1.01 | Shigella flexneri 1 | Vibrio cholerae 1.03 | [3] 0.984 | P. vulgatus RND KO 1.07 | P. vulgatus WT 1.1 | [4] 1 | [5] 0.978

CN1[C@@H]2C[C@@H](OC(=O)[C@H](CO)c3ccccc3)C[C@H]1[C@@H]1O[C@@H]12 [Scopolamine hydrochloride]
inactive: [1] 1.06 | [2] 1.03 | Shigella flexneri 1.06 | Vibrio cholerae 1.06 | [3] 1.03 | P. vulgatus RND KO 1.03 | P. vulgatus WT 1.05 | [4] 1 | [5] 1.01

CCNCC(O)c1cccc(O)c1 (stereo unspecified) [Etilefrine hydrochloride]
inactive: [1] 0.987 | [2] 0.976 | Shigella flexneri 0.987 | Vibrio cholerae 0.995 | [3] 0.979 | P. vulgatus RND KO 0.997 | P. vulgatus WT 0.995 | [4] 0.993 | [5] 1
